The values below come from PubChem BioAssay.

Structures are written as SMILES. Activity calls are given as the source filed them.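 Rule for the calls, unless noted: active = inhibition above 20% together with a positive visual image hit; inconclusive = visual image hit but inhibition not above 20%; inactive = no visual image hit.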

A short description of one experiment: inhibitors of TNFa-induced NFkB p65 translocation, primary screen, imaging, HUVEC, MLSMR starter and 10KST1 sets (AID 438).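 For inhibition: signal is the nuclear over cytoplasmic p65 intensity ratio per well.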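 Note: compound added about 3h40 before a 20 min TNFalpha stimulation.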 Particulars: HUVEC TNFa-induced p65 nuclear translocation; cell count: measured here: nuclei count (cytotoxicity indicator), at 2.08 µM; inhibition: at 2 µM, stronger effect = higher value, 0% TNFa-plus-vehicle, 100% no-TNFa wells.
On to `O=C(NC1CCCc2ccccc21)C1CCN(c2nnc(-n3cccc3)s2)CC1` (stereo not given), for which the inhibition (commonly the drop in the measured response relative to a control, in per cent) is -6% (inactive) and the cell count worked out at 686.

For `c1ccc(Oc2ccc(-n3cnnn3)cc2)cc1`, the inhibition is 1.5% (inactive) and the cell count amounted to 254.

With `COc1ccc(C)cc1NC(=O)CN(Cc1nnc(-c2ccc(Cl)cc2)o1)C1CCCC1`, the cell count turned out to be 392 and the inhibition is 2.4% (inactive).

Consider `O=C(NCCN1C(=O)C2C3C=CC(C3)C2C1=O)N1CCCCC1` (stereo not given), for which the inhibition was -7.6% (inactive) and the cell count amounted to 584.

On to `CCOc1ccc(N2CC(C(=O)Nc3cccc(C)c3C)CC2=O)cc1` (stereo not given), for which the inhibition was 0.6% (inactive) and the cell count came to 694.

On to `CCOC(=O)c1c(C)[nH]c(C(=O)Cn2c(=O)oc3ccccc32)c1C`, for which the inhibition is 7.6% (inactive) and the cell count turned out to be 256.

Turning to `COc1cccc(-n2ccnc2SCC(=O)N2CCc3ccccc32)c1`, the cell count was found to be 565 and the inhibition is -7.6% (inactive).

`Cc1[nH]c2ccccc2c1Cc1nnc(SCC(=O)NCc2ccco2)o1`: the cell count was found to be 428 and the inhibition is -7.7% (inactive).

Consider `CCN(CC)CCCNC(=O)c1cn(C)c2ccc(S(=O)(=O)N(C)C)cc2c1=O`, for which the inhibition is -2.8% (inactive) and the cell count was 559.

`CC(=O)NCC(=O)N(Cc1ccco1)C1(C(=O)NC2CCCCC2)CCCCC1`: the cell count is 571 and the inhibition is 5.7% (inactive).

Consider `COc1ccc(NC(=O)C2CCCN(S(=O)(=O)c3cccc4cccnc34)C2)cc1OC` (stereo not given), for which the inhibition is -2.6% (inactive) and the cell count was 551.

In the case of `O=c1[nH]c(CN2CCN(Cc3ccccc3)CC2)nc2sc3c(c12)CCC3`, the inhibition was -0.4% (inactive) and the cell count amounted to 406.

As for `O=C(CC1CCS(=O)(=O)C1)Nc1ccc[nH]c1=O` (stereo not given), the cell count was found to be 475 and the inhibition was -4.7% (inactive).

Consider `CCOC(=O)N1CCN(C(=O)CSc2nnc(COc3ccccc3)o2)CC1`, for which the inhibition is 4.7% (inactive) and the cell count came to 596.

Turning to `CC(C)OC(=O)CSc1nnc(-c2ccc(C(C)(C)C)cc2)n1N`, the inhibition was -2.3% (inactive) and the cell count was 396.

With `CCCCn1c(=O)[nH]c(=O)c2c1nc(-c1ccncc1)n2CCOC`, the cell count was 542 and the inhibition was -15.4% (inactive).

Consider `O=C(NCCC1=CCCCC1)c1cc2c(s1)CS(=O)(=O)C2`, for which the inhibition is 6% (inactive) and the cell count turned out to be 610.

With `COc1ccc(N2C(=O)CC(N3CCN(c4ccccc4F)CC3)C2=O)cc1` (stereo not given), the cell count came to 698 and the inhibition is -8.7% (inactive).

As for `CCCN1CC23C=CC(O2)C(C(=O)O)C3C1=O` (stereo not given), the cell count came to 833 and the inhibition was -8.7% (inactive).

Consider `CCN(CCCNC(=O)COc1cc(=O)n(CC)c2ccccc12)c1ccccc1`, for which the inhibition was 0.6% (inactive) and the cell count came out at 377.

Turning to `CN(CC(=O)N1CCCc2c1c(=O)oc1ccc(O)cc21)Cc1ccccc1`, the cell count worked out at 418 and the inhibition was 5.7% (inactive).

Regarding `COc1ccc2[nH]c(=O)c(CNC3CCCCC3)cc2c1`, the inhibition was 6.3% (inactive) and the cell count turned out to be 673.

Consider `CC(=O)N1CCN=C1SCc1c(F)cccc1Cl`, for which the inhibition was 9.8% (inactive) and the cell count was found to be 509.

In the case of `CN(CCCNC(=O)c1cn(C)c2ccc(S(=O)(=O)N(C)C)cc2c1=O)c1ccccc1`, the cell count is 596 and the inhibition was -4.5% (inactive).

For the compound `Cc1nc2ccc(S(=O)(=O)NCC(=O)N3CCCCC3)cc2s1`, the cell count was found to be 277 and the inhibition is -3% (inactive).

`O=C1CC(C(=O)Nc2ccc(Br)cc2)C2(CCCC2)O1` (stereo not given): the cell count stood at 630 and the inhibition was -4.1% (inactive).

As to `CCN(C(=O)c1cc(Cl)ccc1OC)c1ccccc1`, the cell count worked out at 354 and the inhibition is 5.3% (inactive).

For the compound `Fc1cccc(Nc2cc(-n3cccn3)ncn2)c1`, the inhibition was -8.3% (inactive) and the cell count came out at 553.

On to `O=C(COc1ccccc1F)NC1CC1`, for which the inhibition was -13% (inactive) and the cell count worked out at 235.

For the compound `CC(=O)c1ccc(NC2OC(C)C(O)C(O)C2O)cc1` (stereo not given), the cell count was 329 and the inhibition is 4.3% (inactive).

For the compound `COc1ccc(N2CCN(C(c3cccs3)c3nnnn3C3CCCC3)CC2)cc1` (stereo not given), the cell count came out at 219 and the inhibition is 12.7% (inactive).

For `C=CCOc1nc2c(c(=O)n(C)c(=O)n2C)n1C`, the cell count came to 339 and the inhibition is 1% (inactive).

Regarding `COc1ccccc1NC(=O)c1ccc(COc2ccccc2OC)o1`, the inhibition was -15.7% (inactive) and the cell count turned out to be 596.

Consider `CCOc1ccc(N(CC(=O)NCc2cccc(OC)c2)S(=O)(=O)c2c(C)noc2C)cc1`, for which the inhibition is -3.2% (inactive) and the cell count turned out to be 362.

Take `CCCCN(C)C(=O)c1ccc(CS(=O)(=O)c2ccccc2C)o1`: the cell count was 315 and the inhibition is -10.4% (inactive).

As for `CC(C)Cc1nc(S(=O)(=O)c2ccc(Cl)cc2)c(N2CCOCC2)o1`, the inhibition was -12.7% (inactive) and the cell count is 570.

Take `O=C(Cn1nnc(-c2ccc(CN3CCOCC3)cc2)n1)NC1CCCCC1`: the cell count came to 447 and the inhibition is 0.3% (inactive).

Turning to `CC(=O)Nc1nc(=S)ss1`, the cell count is 568 and the inhibition was -7.2% (inactive).

In the case of `O=C(NCc1cccnc1)c1ccc2c(c1)OCO2`, the inhibition was 10.5% (inactive) and the cell count was 415.

Consider `O=C1C(c2ccncc2)=C(O)c2ccccc21`, for which the cell count was 302 and the inhibition was -8.6% (inactive).

A short description of the next experiment: inhibitors of mutant huntingtin aggregation, primary screen, imaging, exon1htt(103Q)mCFP cells, high-content imaging (AID 483;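 active = visual image review flags a hit and inhibition of aggregation exceeds 20%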;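 note: compound exposure lasted 3 days before fixation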;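 for nuclei count: percent of the per-plate median nuclei count of sample wells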). To be noted: exon1htt(103Q)mCFP cell line, aggregate imaging, at 2 µM; inhibition of aggregation: stronger effect = higher value; nuclei count: measured here: cell count, toxicity.
With `O=C(NC1CCCc2ccccc21)C1CCN(c2nnc(-n3cccc3)s2)CC1` (stereo not given), the inhibition of aggregation was -12.1% (inactive) and the nuclei count was 116%.

In the case of `c1ccc(Oc2ccc(-n3cnnn3)cc2)cc1`, the nuclei count came to 66% and the inhibition of aggregation was -1.2% (inactive).

Take `COc1ccc(C)cc1NC(=O)CN(Cc1nnc(-c2ccc(Cl)cc2)o1)C1CCCC1`: the nuclei count amounted to 85.9% and the inhibition of aggregation is -4.1% (inactive).

As to `O=C(NCCN1C(=O)C2C3C=CC(C3)C2C1=O)N1CCCCC1` (stereo not given), the nuclei count came to 104% and the inhibition of aggregation was 0.9% (inactive).

Turning to `CCOc1ccc(N2CC(C(=O)Nc3cccc(C)c3C)CC2=O)cc1` (stereo not given), the inhibition of aggregation was 12.5% (inactive) and the nuclei count was found to be 85.4%.

With `CCOC(=O)c1c(C)[nH]c(C(=O)Cn2c(=O)oc3ccccc32)c1C`, the inhibition of aggregation was 17.3% (inactive) and the nuclei count came to 97.3%.

`COc1cccc(-n2ccnc2SCC(=O)N2CCc3ccccc32)c1`: the inhibition of aggregation is 3% (inactive) and the nuclei count came out at 108%.

Regarding `Cc1[nH]c2ccccc2c1Cc1nnc(SCC(=O)NCc2ccco2)o1`, the inhibition of aggregation is 12.9% (inactive) and the nuclei count came out at 83.4%.

As to `CCN(CC)CCCNC(=O)c1cn(C)c2ccc(S(=O)(=O)N(C)C)cc2c1=O`, the nuclei count came out at 73.6% and the inhibition of aggregation is -53.9% (inactive).

In the case of `CC(=O)NCC(=O)N(Cc1ccco1)C1(C(=O)NC2CCCCC2)CCCCC1`, the inhibition of aggregation is 19.5% (inactive) and the nuclei count worked out at 132%.

With `COc1ccc(NC(=O)C2CCCN(S(=O)(=O)c3cccc4cccnc34)C2)cc1OC` (stereo not given), the nuclei count was 104% and the inhibition of aggregation is -0.5% (inactive).

Consider `O=c1[nH]c(CN2CCN(Cc3ccccc3)CC2)nc2sc3c(c12)CCC3`, for which the nuclei count was 109% and the inhibition of aggregation was -0.1% (inactive).

Regarding `O=C(CC1CCS(=O)(=O)C1)Nc1ccc[nH]c1=O` (stereo not given), the inhibition of aggregation was -4.6% (inactive) and the nuclei count was 63.8%.

On to `CCOC(=O)N1CCN(C(=O)CSc2nnc(COc3ccccc3)o2)CC1`, for which the nuclei count was 105% and the inhibition of aggregation is -3.5% (inactive).

With `CC(C)OC(=O)CSc1nnc(-c2ccc(C(C)(C)C)cc2)n1N`, the inhibition of aggregation is 4.2% (inactive) and the nuclei count is 80.6%.

Consider `CCCCn1c(=O)[nH]c(=O)c2c1nc(-c1ccncc1)n2CCOC`, for which the inhibition of aggregation is -7.3% (inactive) and the nuclei count came out at 107%.

On to `O=C(NCCC1=CCCCC1)c1cc2c(s1)CS(=O)(=O)C2`, for which the nuclei count was determined as 102% and the inhibition of aggregation is -19.3% (inactive).

Turning to `COc1ccc(N2C(=O)CC(N3CCN(c4ccccc4F)CC3)C2=O)cc1` (stereo not given), the inhibition of aggregation is -1.9% (inactive) and the nuclei count was determined as 108%.

As for `CCCN1CC23C=CC(O2)C(C(=O)O)C3C1=O` (stereo not given), the nuclei count turned out to be 109% and the inhibition of aggregation is -27.3% (inactive).

For `CCN(CCCNC(=O)COc1cc(=O)n(CC)c2ccccc12)c1ccccc1`, the nuclei count turned out to be 104% and the inhibition of aggregation was 1.3% (inactive).

In the case of `CN(CC(=O)N1CCCc2c1c(=O)oc1ccc(O)cc21)Cc1ccccc1`, the nuclei count was 97.1% and the inhibition of aggregation was -21% (inactive).

In the case of `COc1ccc2[nH]c(=O)c(CNC3CCCCC3)cc2c1`, the inhibition of aggregation is 3.5% (inactive) and the nuclei count was determined as 112%.

For `CC(=O)N1CCN=C1SCc1c(F)cccc1Cl`, the nuclei count was 110% and the inhibition of aggregation is -12.4% (inactive).

For the compound `CN(CCCNC(=O)c1cn(C)c2ccc(S(=O)(=O)N(C)C)cc2c1=O)c1ccccc1`, the nuclei count was 37.6% and the inhibition of aggregation was -18.9% (inactive).

In the case of `Cc1nc2ccc(S(=O)(=O)NCC(=O)N3CCCCC3)cc2s1`, the nuclei count was 79.6% and the inhibition of aggregation is 11.4% (inactive).

As to `O=C1CC(C(=O)Nc2ccc(Br)cc2)C2(CCCC2)O1` (stereo not given), the inhibition of aggregation was -3.7% (inactive) and the nuclei count was found to be 102%.

On to `CCN(C(=O)c1cc(Cl)ccc1OC)c1ccccc1`, for which the inhibition of aggregation was -20.6% (inactive) and the nuclei count came out at 100%.

As to `Fc1cccc(Nc2cc(-n3cccn3)ncn2)c1`, the nuclei count stood at 89.5% and the inhibition of aggregation is -0.2% (inactive).

For the compound `O=C(COc1ccccc1F)NC1CC1`, the nuclei count worked out at 92.8% and the inhibition of aggregation is 14.4% (inactive).

Take `CC(=O)c1ccc(NC2OC(C)C(O)C(O)C2O)cc1` (stereo not given): the inhibition of aggregation is -0.6% (inactive) and the nuclei count is 93.8%.

Regarding `COc1ccc(N2CCN(C(c3cccs3)c3nnnn3C3CCCC3)CC2)cc1` (stereo not given), the inhibition of aggregation was 1.6% (inactive) and the nuclei count amounted to 104%.

On to `C=CCOc1nc2c(c(=O)n(C)c(=O)n2C)n1C`, for which the nuclei count came out at 113% and the inhibition of aggregation was -1.3% (inactive).

On to `COc1ccccc1NC(=O)c1ccc(COc2ccccc2OC)o1`, for which the nuclei count is 132% and the inhibition of aggregation is -20% (inactive).

With `CCOc1ccc(N(CC(=O)NCc2cccc(OC)c2)S(=O)(=O)c2c(C)noc2C)cc1`, the inhibition of aggregation is 18.9% (inactive) and the nuclei count worked out at 95%.

Turning to `CCCCN(C)C(=O)c1ccc(CS(=O)(=O)c2ccccc2C)o1`, the nuclei count was found to be 65.2% and the inhibition of aggregation is 10.5% (inactive).

`CC(C)Cc1nc(S(=O)(=O)c2ccc(Cl)cc2)c(N2CCOCC2)o1`: the inhibition of aggregation was -12.7% (inactive) and the nuclei count worked out at 119%.

Regarding `O=C(Cn1nnc(-c2ccc(CN3CCOCC3)cc2)n1)NC1CCCCC1`, the inhibition of aggregation was 7.3% (inactive) and the nuclei count was 108%.

Turning to `CC(=O)Nc1nc(=S)ss1`, the inhibition of aggregation is 1.3% (inactive) and the nuclei count was 60.9%.

For `O=C(NCc1cccnc1)c1ccc2c(c1)OCO2`, the inhibition of aggregation was -7.2% (inactive) and the nuclei count is 103%.

As to `O=C1C(c2ccncc2)=C(O)c2ccccc21`, the inhibition of aggregation was 1.9% (inactive) and the nuclei count was determined as 73%.
